Screening results from PubChem.
KLK7 zymogen act – proKLK7 (human) activation, primary screen. P49862. purified proKLK7, EDANS-DABCYL substrate fluorescence; 100% is mature enzyme control, 0% vehicle. actives 0.9% (n = 370,000). activation, % at 7 µM;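 active means activation above the mean of all tested compounds plus 3 SD, computed per campaign excluding outliers beyond control limits, cut at about 13% in these data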
Target sequence (P49862 whole entry, looked up): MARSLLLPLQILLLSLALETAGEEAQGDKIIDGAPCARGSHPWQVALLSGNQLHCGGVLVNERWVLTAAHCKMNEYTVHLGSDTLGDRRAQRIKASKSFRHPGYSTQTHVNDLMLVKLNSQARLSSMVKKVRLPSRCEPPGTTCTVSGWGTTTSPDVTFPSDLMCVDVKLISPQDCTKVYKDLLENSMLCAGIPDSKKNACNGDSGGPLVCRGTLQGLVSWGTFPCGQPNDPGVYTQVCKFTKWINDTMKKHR
ADAM10 inh – ADAM10 inhibition, QFRET primary screen | O14672 | recombinant ADAM10, EDANS/DABCYL FRET peptide cleavage, 3 h | inhibition, % at 7 µM | actives 0.62% (n = 370,000) | AID 720582;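 active means inhibition above a per-campaign cutoff equal to the mean of compounds falling between control-based bounds plus 3 SD, cut at about 20% in these data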;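 further: 0% = DMSO wells while the 100% control is not disclosed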
ADAM17 inh – inhibits human ADAM17. actives 0.83% (n = 370,000). P78536. recombinant ADAM17, EDANS/DABCYL FRET peptide cleavage. inhibition, % at 6.95 µM;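 active means inhibition above the mean of compounds lying between control limits plus 3 SD, set per campaign, cut at about 8.5% in these data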;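 further: 0% = DMSO-only wells as the low control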
PLC-beta3 inh – inhibitors of human phospholipase C beta3 | actives 0.18% (n = 370,000) | inhibition, % at 12.2 µM | Purified PLC-beta3, fluorogenic substrate, fluorescence | Q01970 | AID 720704; in the data active means inhibition above about 11%;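 further: 0% = median of compound wells on plate and 100% = full blocker control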
PLCg1 inh – inhibitors of human phospholipase C gamma1; purified PLC-gamma1, fluorogenic substrate, fluorescence; P19174; inhibition, % at 12.2 µM; actives 0.84% (n = 370,000); AID 720700; in the data active means inhibition above about 9.5%
ADAM10 counter – ADAM10 inhibition, counter-screen for ADAM17 exosite hits. shares compounds with ADAM17 inh. recombinant ADAM10, EDANS/DABCYL FRET peptide cleavage, 3 h. inhibition, % at 6.95 µM. actives 47% (n = 2,900). AID 743256;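 active means mean inhibition over the triplicate runs exceeds the activity threshold set in the earlier primary screen, cut at about 20% in these data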;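 further: 0% = DMSO wells and 100% = marimastat wells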
ADAM17 confirm – human ADAM17 inhibition, confirmation. shares compounds with ADAM17 inh. recombinant ADAM17, EDANS/DABCYL QFRET peptide cleavage. inhibition, % at 6.95 µM. actives 65% (n = 2,900). AID 743257;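 active means mean inhibition across replicates above the hit cutoff set in the primary screen, cut at about 8.5% in these data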;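 further: 0% = DMSO wells and 100% = marimastat wells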
An asterisk follows results filed as active; i = inactive; . = not tested or not shown. An excerpt weighted towards active compounds, which were near 2.9% of everything screened.

SMILES | KLK7 zymogen act | ADAM10 inh | ADAM17 inh | PLC-beta3 inh | PLCg1 inh | ADAM10 counter | ADAM17 confirm
O=C(c1cc(-c2ccccc2)nc2ccccc12)N1CCN(c2ccccc2O)CC1 | -0.2 | 13.2 | 13.7* | 5.0 | 6.5 | 28.6* | 19.3*
CCN(CC)C(=O)C1=C(C)N(Cc2ccc(C(C)(C)C)cc2)C(=O)C(CC(=O)NC(c2ccccc2)c2ccccc2)C1 (stereo not drawn) | 0.9 | 4.6 | 9.3* | -4.7 | 3.0 | 26.5* | 13.2*
CCCCCC(=O)N1C[C@H](n2cc(COC(=O)c3ccccc3)nn2)[C@@H](O)C[C@@H]1c1ccc(C)cc1 | -0.4 | 16.3 | 9.8* | -0.1 | -2.3 | 32.5* | 17.0*
O=C1[C@@H](CCc2ccccc2)[C@@H]2c3ccccc3C=NN2[C@@H]2c3ccccc3C=NN12 | 0.0 | 0.8 | -0.7 | -1.3 | 0.4 | . | .
OCc1cccc(-c2csc(C(O)(c3ccccc3)C(F)(F)F)n2)c1 (stereo not drawn) | 0.6 | 11.1 | 3.3 | 1.5 | 0.5 | . | .
COc1ccc(NC(=O)N(C)C[C@H]2Oc3c(NC(=O)c4nc5ccccc5s4)cccc3C(=O)N([C@@H](C)CO)C[C@H]2C)cc1 | 2.1 | 18.4 | 12.3* | -28.5 | -10.9 | 25.1* | 13.0*
COc1ccc(NC(=O)N(C)C[C@H]2Oc3ccc(NC(=O)Nc4ccc(C(F)(F)F)cc4)cc3C(=O)N([C@H](C)CO)C[C@@H]2C)cc1 | 0.3 | 13.9 | 8.7* | -0.1 | -0.5 | 35.7* | 17.7*
O=C(O)CSc1nnc(COc2ccc([N+](=O)[O-])cc2)n1-c1ccccc1 | 0.2 | -1.2 | -4.0 | -2.7 | -2.3 | . | .
Cc1ccc(S(=O)(=O)N2CCC(=O)N(CCOCc3cccc(C)c3)CC2)cc1 | -0.2 | -6.2 | -1.8 | -0.3 | 7.0 | . | .
Cc1cc(SCC(=O)c2ccc(O)c(O)c2)n2nc(C)c(-c3ccccc3)c2n1 | 0.3 | 18.1 | 9.9* | -59.1 | -5.9 | 13.8 | 14.3*
COc1cccc(C=NNC(=O)CSc2nc3ccccc3[nH]2)c1O | -2.0 | 16.9 | 10.2* | -31.5 | -18.2 | -7.0 | -0.4
CC(C(=O)O)N1C(=O)/C(=C/c2cccn2C)SC1=S (stereo not drawn) | 0.2 | 9.1 | 2.2 | -5.7 | -5.7 | . | .
CN(Cc1ccc(F)cc1)C(=O)c1cccc(OCc2ccccc2)c1 | 0.6 | 13.1 | 8.7* | 1.0 | 5.5 | 7.3 | 12.0*
O=C(NC1CCCC1)C(c1ccccn1)N(C(=O)c1csnn1)c1ccccc1Br (stereo not drawn) | -0.1 | -7.0 | 7.6 | -2.4 | 4.6 | . | .
CCCCN(Cc1ccccc1)S(=O)(=O)c1cc2c(cc1Br)CC(C)N2C(C)=O (stereo not drawn) | 1.1 | 17.0 | 10.8* | -1.4 | 4.4 | 15.7 | 12.2*
Cc1ccc(S(=O)(=O)N2CCOC2CNC(=O)C(=O)NCCCc2ccccc2)cc1 (stereo not drawn) | -0.6 | -1.3 | 9.3* | -1.6 | 1.4 | 21.9* | 21.0*
CN1CC(c2ccccc2)C2(SC(=S)N(Cc3ccco3)C2=O)C12C(=O)Nc1ccccc12 (stereo not drawn) | 0.1 | 25.7* | 10.1* | 0.0 | 0.1 | 37.0* | 23.6*
Cc1ccc(Nc2nc3ccccc3s2)c(C)c1 | 0.0 | 14.3 | 9.0* | 3.5 | 6.9 | 26.0* | 16.9*
COC(=O)[C@@]12C[C@@H](CC(=O)NCc3ccccc3)C(=O)N(Cc3cccc4ccccc34)C1=CCC(C)(C)C2 | 0.6 | 17.0 | 9.1* | 3.7 | 3.0 | 14.8 | 6.2
CCOc1cc(CNCC(C)C)c(Cl)cc1OCC(=O)Nc1ccccc1 | -0.3 | 1.7 | -3.5 | -3.3 | -0.5 | . | .
Cc1cccc2cc(C3CC(c4ccco4)=NN3S(=O)(=O)c3ccccc3)c(Cl)nc12 (stereo not drawn) | -0.8 | 9.8 | 9.4* | -0.6 | -1.6 | 19.8* | 12.2*
Cc1ccccc1-c1cnc(C(O)c2ccc(C(C)(C)C)cc2)[nH]1 (stereo not drawn) | 0.9 | -1.6 | 2.9 | 3.3 | 0.2 | . | .
Cc1cccc(OCc2nnc(SCC(=O)Nc3cccc(C(=O)N4CCOCC4)c3)n2C)c1C | 0.8 | 7.5 | 10.3* | 6.2 | 4.6 | -9.0 | -3.3
Cc1cc(NC(=O)CCSc2ccccc2)ccc1Br | -0.4 | 18.6 | 9.2* | 3.8 | 5.3 | 21.6* | 14.2*
CCCCN1C(=O)N2Cc3ccc(C)cc3C2CS1(=O)=O (stereo not drawn) | 0.1 | -2.1 | 0.5 | 1.0 | -1.7 | . | .
SMILES | KLK7 zymogen act | ADAM10 inh | ADAM17 inh | PLC-beta3 inh | PLCg1 inh | ADAM10 counter | ADAM17 confirm
COc1ccc(C(=O)NC(=S)Nc2ccc(N3CCCC3)cc2)cc1 | -0.1 | -8.0 | -0.7 | -1.4 | -0.5 | . | .
CCCCCC/C(C)=C1/SC(=S)NC1=O | -0.5 | -2.6 | -1.0 | -2.1 | -1.0 | . | .
COc1ccc(OCCCC(=O)Nc2ccc(N3CCOCC3)cc2)cc1 | 0.2 | 1.7 | -2.8 | 0.4 | 0.1 | . | .
CSc1ccccc1NC(=O)Nc1cccc(Cl)c1 | -0.2 | 13.9 | 9.7* | 2.6 | 1.6 | 15.3 | 10.1*
CN(C)S(=O)(=O)c1cccc(NC(=O)c2cc(-c3cccs3)nn2-c2cccc(Cl)c2)c1 | -0.2 | 13.4 | 12.5* | -2.5 | -0.6 | 14.3 | 11.8*
Oc1ccc2ccccc2c1CN1CCCCC1 | -5.0 | -110.4 | -27.8 | -9.9 | -2.6 | . | .
Cc1ccc(NC(=O)CSc2n[nH]c(-c3ccco3)n2)cc1 | 0.2 | 2.6 | -5.3 | 2.7 | 1.1 | . | .
S=C(NCc1ccco1)Nc1ccc(Cl)c(Cl)c1 | -0.2 | 11.1 | 10.0* | -4.2 | -5.7 | 5.1 | 7.0
CCCCN(CCCC)Cc1cc(=O)oc2cc(C)c(Cl)cc12 | 0.1 | -21.4 | -7.5 | -13.9 | -9.4 | . | .
CC1C(=O)N(Cc2cn(CCC3OCCO3)nn2)CCS(=O)(=O)N1Cc1ccc(-c2ccc(Cl)cc2)cc1 (stereo not drawn) | 1.3 | 15.2 | 8.6* | 3.6 | 0.0 | 13.1 | 4.7
CCCCCCN1CCN(C2CN(Cc3cn(Cc4ccc(Cl)cc4)nn3)S(=O)(=O)C2)CC1 (stereo not drawn) | -0.6 | 4.3 | 8.9* | 7.3 | 5.6 | -3.3 | 0.4
C=CCC[C@H](Cc1ccc(F)cc1)C(=O)O[C@H](CNC(=O)[C@@H](CC=C)CC(=O)N(CCO)Cc1ccccc1)c1ccccc1 | 0.5 | 13.7 | 10.6* | 1.1 | 0.1 | 45.3* | 22.2*
O=C(Nc1cc(S(=O)(=O)N2CCOCC2)ccc1N1CCCC1)c1cc2c(s1)CCCC2 | . | 1.9 | 1.8 | -7.7 | -3.8 | . | .
S=C(Nc1ccc2nc(-c3ccccn3)c(-c3ccccn3)nc2c1)N1CCCCCC1 | 5.7 | -140.2 | -37.6 | i | i | . | .
CC(C)=CCC[C@@]1(C(=O)O)[C@H]2CC=C(CO)[C@@H]1CC/C(C)=C/CC/C(C)=C/C2 | 0.1 | -1.6 | -0.9 | -0.1 | 6.0 | . | .
